# Results from PubChem BioAssay (NCI).
# The panel holds about 79,000 compounds, 15% with a hit somewhere; the sample as a whole holds those more often. Values without a mark were called inactive. Active and inactive are the calls of the source. Rule as the data show it: active = growth inhibition above about 70%; inactive = the rest.
# Tests used:
# [1] = NCI Yeast Anticancer Drug Screen. Data for the rad52 strain (AID 147);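 also: 0% = growth of vehicle-treated control cultures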; settings: S. cerevisiae rad52 mutant growth inhibition, hits give high values
# Method in brief: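 Screen used a yeast mutant impaired in DNA repair. After compound exposure, growth was measured. Values reflect inhibition compared with vehicle-treated cells.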
# [2] = NCI Yeast Anticancer Drug Screen. Data for the wt1 strain (AID 149);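 also: 0% = growth of vehicle-treated wt1 cultures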; settings: S. cerevisiae wt1 strain (SPY 50644) growth inhibition, hits give high values
# Method in brief: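 Vehicle-normalised growth inhibition; strain wt1; compound exposure.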
# [3] = NCI Yeast Anticancer Drug Screen. Data for the rad50EPP+ strain (AID 151);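 also: 0% = growth of vehicle-treated control cultures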; settings: S. cerevisiae rad50 mutant strain, hits give high values
# Method in brief: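 Exposing the rad50EPP+ strain to each compound, growth was compared with vehicle-only cultures to give inhibition.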
# [4] = NCI Yeast Anticancer Drug Screen. Data for the mgt1 strain (AID 153); settings: S. cerevisiae mgt1 mutant growth inhibition, hits give high values
# Method in brief: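 Genetically defined yeast (mgt1) treated with compound; inhibition of growth expressed against vehicle-treated controls.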
# [5] = NCI Yeast Anticancer Drug Screen. Data for the rad50 strain (AID 155);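 also: 0% = growth of vehicle-only cultures of the same strain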; settings: S. cerevisiae rad50 strain growth inhibition, hits give high values
# Method in brief: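 A DNA repair-deficient yeast mutant serves as the test organism; compound-induced growth inhibition is calculated against vehicle-treated cells.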
# [6] = NCI Yeast Anticancer Drug Screen. Data for the mec2-1 strain (AID 157); settings: S. cerevisiae mec2-1 strain, hits give high values
# Method in brief: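 Readout is yeast growth inhibition, normalised to vehicle-treated controls, in the mec2-1 strain exposed to compound.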
# [7] = NCI Yeast Anticancer Drug Screen. Data for the rad14 strain (AID 159);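 also: 0% = growth of vehicle-treated control cultures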; settings: S. cerevisiae rad14 strain growth inhibition, hits give high values
# Method in brief: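 Vehicle-treated cultures served as the baseline for growth inhibition of a DNA repair-mutant yeast strain exposed to each compound.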
# [8] = NCI Yeast Anticancer Drug Screen. Data for the sgs1 mgt1 strain (AID 161);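 also: 0% = growth of cultures given vehicle only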; settings: S. cerevisiae sgs1 mgt1 strain, hits give high values
# Method in brief: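 This yeast growth screen uses a strain with defined DNA-repair lesions; compound-treated growth is compared with vehicle-treated growth.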
# [9] = NCI Yeast Anticancer Drug Screen. Data for the CLN2oe strain (AID 163);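 also: 0% = growth of vehicle-only control cultures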; settings: S. cerevisiae CLN2oe strain, hits give high values
# Method in brief: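 Values reflect how much compound exposure reduced yeast growth, referenced to vehicle-exposed cells. Assay organism is a strain with a defined genetic change affecting cell-cycle control.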
# [10] = NCI Yeast Anticancer Drug Screen. Data for the cln2 rad14 strain (AID 165);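 also: 0% = growth equal to vehicle treated cultures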; settings: S. cerevisiae cln2 rad14 strain, hits give high values
# Method in brief: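 Relative to vehicle controls, growth inhibition of compound-treated cln2 rad14 yeast was recorded.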
# [11] = NCI Yeast Anticancer Drug Screen. Data for the bub3 strain (AID 167); settings: S. cerevisiae bub3 mutant strain, hits give high values
# Method in brief: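 Inhibition values come from growth of compound-treated mutant yeast normalised to vehicle-treated controls.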
# [12] = NCI Yeast Anticancer Drug Screen. Data for the wt2 strain (AID 169);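 also: 0% = growth of vehicle-treated yeast cultures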; settings: S. cerevisiae wt2 strain growth inhibition, hits give high values
# Method in brief: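 Values express reduction in yeast growth under compound treatment, referenced to vehicle-treated cells.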
# [13] = NCI Yeast Anticancer Drug Screen. Data for the sgs1 strain (AID 173);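 also: 0% = growth of vehicle-only control cultures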; settings: S. cerevisiae sgs1 mutant, hits give high values
# Method in brief: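 Treat defined-mutant yeast with compound; measure growth; calculate inhibition relative to vehicle-treated cells.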
# [14] = NCI Yeast Anticancer Drug Screen. Data for the mlh1 rad18 strain (AID 175); settings: S. cerevisiae mlh1 rad18 strain growth inhibition, hits give high values
# Method in brief: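 Test agents were incubated with a yeast strain of defined genotype (DNA damage repair defect). Inhibition of growth was derived by comparison with vehicle-exposed cultures.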
# [15] = NCI Yeast Anticancer Drug Screen. Data for the rad18 strain (AID 177); settings: S. cerevisiae rad18 mutant growth inhibition, hits give high values
# Method in brief: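 A genetically defined yeast mutant impaired in DNA damage repair was treated with test compounds, then its growth was measured against cultures receiving vehicle alone.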
# [16] = at 5.0 µM (retest, dose inferred, filed as 0.5)
# [17] = at 50.0 µM (retest, dose inferred, filed as 5.0)
smiles,measurement,setting,value
NC(=S)N1N=C2c3ccccc3CC[C@@H]2[C@@H]1c1ccccc1,growth inhibition,[1]; at 1.2 µM,-34%
same,growth inhibition,[1]; at 3.7 µM,-17%
same,growth inhibition,[1]; at 11.0 µM,-8%
same,growth inhibition,[1]; at 33.0 µM,7%
same,growth inhibition,[1]; at 100.0 µM,77% (active)
same,growth inhibition,[2]; at 1.2 µM,11%
same,growth inhibition,[2]; at 3.7 µM,2%
same,growth inhibition,[2]; at 11.0 µM,2%
same,growth inhibition,[2]; at 33.0 µM,9%
same,growth inhibition,[2]; at 100.0 µM,67%
same,growth inhibition,[3]; at 1.2 µM,-31%
same,growth inhibition,[3]; at 3.7 µM,-36%
same,growth inhibition,[3]; at 11.0 µM,-49%
same,growth inhibition,[3]; at 33.0 µM,-40%
same,growth inhibition,[3]; at 100.0 µM,-23%
same,growth inhibition,[4]; at 1.2 µM,-17%
same,growth inhibition,[4]; at 3.7 µM,-29%
same,growth inhibition,[4]; at 11.0 µM,-19%
same,growth inhibition,[4]; at 33.0 µM,15%
same,growth inhibition,[4]; at 100.0 µM,88% (active)
same,growth inhibition,[5]; at 1.2 µM,-13%
same,growth inhibition,[5]; at 3.7 µM,-2%
same,growth inhibition,[5]; [16],35%
same,growth inhibition,[5]; at 11.0 µM,-1%
same,growth inhibition,[5]; at 33.0 µM,15%
same,growth inhibition,[5]; [17],79% (active)
same,growth inhibition,[5]; at 50.0 µM,75.6% (active)
same,growth inhibition,[5]; at 100.0 µM,86% (active)
same,growth inhibition,[6]; at 1.2 µM,-10%
same,growth inhibition,[6]; at 3.7 µM,-13%
same,growth inhibition,[6]; [16],-16%
same,growth inhibition,[6]; at 11.0 µM,-3%
same,growth inhibition,[6]; at 33.0 µM,13%
same,growth inhibition,[6]; [17],77% (active)
same,growth inhibition,[6]; at 50.0 µM,64.4%
same,growth inhibition,[6]; at 100.0 µM,73% (active)
same,growth inhibition,[7]; at 1.2 µM,-36%
same,growth inhibition,[7]; at 3.7 µM,-33%
same,growth inhibition,[7]; at 11.0 µM,-25%
same,growth inhibition,[7]; at 33.0 µM,2%
same,growth inhibition,[7]; at 100.0 µM,84% (active)
same,growth inhibition,[8]; [16],8%
same,growth inhibition,[8]; [17],82% (active)
same,growth inhibition,[8]; at 50.0 µM,83% (active)
same,growth inhibition,[9]; at 1.2 µM,-28%
same,growth inhibition,[9]; at 3.7 µM,-27%
same,growth inhibition,[9]; at 11.0 µM,-25%
same,growth inhibition,[9]; at 33.0 µM,-10%
same,growth inhibition,[9]; at 100.0 µM,73% (active)
same,growth inhibition,[10]; [16],-4%
same,growth inhibition,[10]; [17],55%
same,growth inhibition,[10]; at 50.0 µM,67.2%
same,growth inhibition,[11]; at 1.2 µM,-4%
same,growth inhibition,[11]; at 3.7 µM,11%
same,growth inhibition,[11]; [16],27%
same,growth inhibition,[11]; at 11.0 µM,-4%
same,growth inhibition,[11]; at 33.0 µM,34%
same,growth inhibition,[11]; [17],86% (active)
same,growth inhibition,[11]; at 50.0 µM,77.1% (active)
same,growth inhibition,[11]; at 100.0 µM,90% (active)
same,growth inhibition,[12]; at 1.2 µM,-17%
same,growth inhibition,[12]; at 3.7 µM,-5%
same,growth inhibition,[12]; at 11.0 µM,-2%
same,growth inhibition,[12]; at 33.0 µM,25%
same,growth inhibition,[12]; at 100.0 µM,86% (active)
same,growth inhibition,[13]; at 1.2 µM,6%
same,growth inhibition,[13]; at 3.7 µM,13%
same,growth inhibition,[13]; at 11.0 µM,27%
same,growth inhibition,[13]; at 33.0 µM,68%
same,growth inhibition,[13]; at 100.0 µM,89% (active)
same,growth inhibition,[14]; [16],-15%
same,growth inhibition,[14]; [17],81% (active)
same,growth inhibition,[14]; at 50.0 µM,74.5% (active)
same,growth inhibition,[15]; at 1.2 µM,-25%
same,growth inhibition,[15]; at 3.7 µM,-21%
same,growth inhibition,[15]; at 11.0 µM,-11%
same,growth inhibition,[15]; at 33.0 µM,14%
same,growth inhibition,[15]; at 100.0 µM,66%
